Compound activity from PubChem BioAssay.
D1 antag = blocks dopamine activation of the human D1 receptor; HEK293 TREx D1 cells, calcium flux, dopamine EC80; active compounds read low; P21728; activity change, negative = inhibition, % at 10 µM; actives 3.2% (n = 360,000); in the data active = activity change below about -30%
Target sequence (P21728 whole entry, looked up): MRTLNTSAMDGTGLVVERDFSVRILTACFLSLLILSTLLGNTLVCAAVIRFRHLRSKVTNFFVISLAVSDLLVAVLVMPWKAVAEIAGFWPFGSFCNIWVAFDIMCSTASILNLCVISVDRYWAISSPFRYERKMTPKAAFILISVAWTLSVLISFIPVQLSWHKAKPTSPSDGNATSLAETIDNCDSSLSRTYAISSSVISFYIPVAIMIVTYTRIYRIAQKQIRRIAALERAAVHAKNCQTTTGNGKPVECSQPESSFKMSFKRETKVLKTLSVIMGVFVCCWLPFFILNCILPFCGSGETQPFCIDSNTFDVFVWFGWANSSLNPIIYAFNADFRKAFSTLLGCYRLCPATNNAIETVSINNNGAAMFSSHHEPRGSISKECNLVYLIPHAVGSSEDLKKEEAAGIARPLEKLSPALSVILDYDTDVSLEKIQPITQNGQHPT
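After overnight tetracycline induction at 30 C, force-coupled D1 HEK293 cells took up a no-wash calcium dye at room temperature. Compounds were added and monitored 180 s, and the response to EC80 dopamine was then recorded.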
DRD3 antagonist = blocks the human D3 dopamine receptor. P35462. D3R cells, DiscoveRx beta-arrestin luminescence, antagonist mode; active compounds read low. max response, negative = inhibition, %. actives 2.5% (n = 360,000); in the data active = max response below about -50%; inconclusive = no clear call, values can overlap the other calls
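Cells plated overnight at 1500 cells/well, then exposed to library compounds with dopamine controls for 90 minutes at 37 degrees C. DiscoveRx reagent added for 30–60 minutes at room temperature; luminescence read, quantitative HTS format.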
D1 ag = activates the human D1 dopamine receptor; HEK293 T-REx D1 cells, calcium flux, agonist mode; activation, % at 2 µM; actives 1% (n = 360,000); in the data active = activation above about 30%
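Inducible HEK293 T-REx D1 cells, force-coupled to calcium signalling, were plated at 4000 cells/well with tetracycline and held overnight at 30 C. After no-wash calcium dye loading, compound-evoked calcium rise over 180 s flagged agonists.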
DRD3 agonist = activates the human D3 dopamine receptor; D3R DiscoveRx beta-arrestin cells, luminescence, 90 min; AID 652048; max activation, %; actives 0.58% (n = 410,000); in the data active = max activation above about 30%
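Cells at 1500/well, incubated overnight, then treated with pinned compounds (dopamine as control) for 90 min at 37 degrees C. DiscoveRx reagent added for 30 - 60 minutes at room temperature; luminescence read.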
D1 potentiator = enhances dopamine response at the human D1 receptor; P21728; actives 0.036% (n = 360,000); HEK293 TREx D1 cells, calcium flux, dopamine EC20 potentiation; AID 504651; potentiation, % at 10 µM; in the data active = potentiation above about 30%
Large screens that a line does not name were inactive. A selection: hits, their analogues and other compounds. The true share with any hit is near 6%.

COc1ccc(OC(C)C(=O)NC2CCCCCCC2)cc1 (stereo not given)	none (no result: D1 antag, D1 ag, D1 potentiator)
O=C1NC(=S)SC1=Cc1cccs1	DRD3 antagonist inconclusive (no result: D1 antag, D1 ag, D1 potentiator)
O=C(O)c1ccc(N=Nc2c(O)ccc3ncccc23)cc1	DRD3 antagonist -75
CCOC(=O)C1=C(c2ccccc2)c2ccc(OC)cc2N(S(=O)(=O)C(F)(F)F)C1C(=O)OCC (stereo not given)	DRD3 agonist 39 (no result: D1 antag, D1 ag, D1 potentiator)
CCOC(=O)[C@@H]1[C@H]2COc3ccccc3[C@H]2N2C(=O)N(c3cccc(Cl)c3)C(=O)[C@]12C	none (no result: D1 antag, D1 ag, D1 potentiator)
NC(N)=NCCCC(NC(=O)c1ccccc1)C(=O)Nc1ccc([N+](=O)[O-])cc1 (stereo not given)	DRD3 antagonist -94
CC(=O)N1c2ccccc2C2(C)C(C1(C)C)C2(Cl)Cl (stereo not given)	D1 ag 207
CC1=C(c2ccc(C(C)C)cc2)S(=O)(=O)N=C1N1CCN(c2ccc(F)cc2)CC1	none (no result: DRD3 antagonist)
CC(C)=CCC/C(C)=C/CC/C(C)=N/O	D1 antag -32
CCOc1cc(CNCCO)cc(Br)c1OCc1ccccc1	none (no result: D1 antag)
NC(CSC(c1ccccc1)(c1ccccc1)c1cccc2ccccc12)C(=O)O (stereo not given)	none (no result: D1 antag, D1 ag, D1 potentiator)
Cc1ccc(Cn2nnc(C(=O)Nc3cccc(C)c3C)c2N)cc1	D1 ag 94
COc1ccc(Cl)cc1NC(=O)C1CCN(c2ncnc3c2nc2n3CCCCC2)CC1	none (no result: DRD3 antagonist)
C[C@@H]1CN([C@H](C)CO)C(=O)CCCn2nncc2CO[C@H]1CN(C)Cc1ccc(O)cc1	none (no result: D1 antag, D1 ag, D1 potentiator)
Cc1cc2c(s1)c1cnn(Cc3cccc(C(F)(F)F)c3F)c(=O)c1n2C	none (no result: DRD3 antagonist, DRD3 agonist)
C=C(C)C(C)(C#CCN1CCCC1)OC(C)=O (stereo not given)	DRD3 antagonist -72
O=C(NCc1cccnc1)c1ccc2sc([C@@H]3O[C@H](CO)[C@H](O)[C@H](O)[C@H]3O)nc2c1	DRD3 antagonist -55.1 (no result: D1 antag, D1 ag, D1 potentiator)
Cc1cc(C)nc(SCC(=O)N2CCOCC2)n1	DRD3 antagonist -54
Cc1cc(C2CC(=O)Nc3ccccc3S2)c(C)s1 (stereo not given)	none
CCCNc1nc(NCc2ccccc2OC)c2cnn(C)c2n1	none (no result: DRD3 antagonist)
Cc1ccc(S(=O)(=O)N2CCN(C(=O)CSc3nnc(-c4ccco4)o3)CC2)cc1	D1 antag -40.4
Cc1cccc(NC(=O)CCC(=O)N/N=C/c2cc([N+](=O)[O-])ccc2O)c1	DRD3 antagonist inconclusive
NC(=O)c1cc(S(=O)(=O)Nc2cccc(F)c2)co1	D1 antag -46
CCOCCCN(C(=O)Nc1ccc(Cl)cc1)C1CCN(C(C)=O)CC1	D1 antag -30 (no result: DRD3 antagonist)
Nc1ccc(CCn2ccnc2)cc1	none
CC(=O)c1ccc(N2CCN(C(=O)c3cc(-c4ccncc4)nc4ccc(Cl)cc34)CC2)cc1	DRD3 agonist 34.3
COc1ccccc1NC(=O)c1nnn(Cc2ccccc2)c1NC(C)=O	D1 antag -48.0, DRD3 antagonist -69.6
CC(=O)Nc1ccc(/C=N/NC(=O)CCN2CCN(c3ccccc3)CC2)cc1	DRD3 antagonist -84
COc1cccc(NC(=O)NC2(C(=O)N3CCN(C)CC3)CCCCC2)c1	none
CCOc1ccc(CNC(=O)C2CCN(S(=O)(=O)N3CCC(C)CC3)CC2)cc1OC	none
O=C(C1CC1)N1CCc2cc(Br)cc(S(=O)(=O)Nc3ccc(F)c(F)c3)c21	D1 antag -31 (no result: DRD3 antagonist)
COCc1cc(C)nc(N2CCN(Cc3ccccc3)CC2)c1C#N	DRD3 antagonist -90
COc1ccc(SCC(=O)Nc2ccc(N3CCN(C)CC3)c(F)c2)cc1	DRD3 antagonist -56
COC(=O)C1CCN(Cc2nnc(-c3ccccc3)o2)CC1	DRD3 agonist 81.1
N=c1oc2c3c4c(cc2cc1C(=O)Nc1ccccc1)CCCN4CCC3	D1 antag -88, D1 ag 385
COc1ccccc1/C=C/C=C1\Oc2c(ccc(O)c2CN(C)C)C1=O	DRD3 antagonist inconclusive, D1 ag 103.3
COc1ccc(OC)c(-c2cc(C(=O)Nc3cnn(Cc4ccc(Cl)cc4Cl)c3)no2)c1	none (no result: DRD3 antagonist)
CC1Nc2ncnc(N3CCN(c4ccccc4)CC3)c2N(Cc2ccc(Br)cc2)C1=O (stereo not given)	DRD3 antagonist -156
CCn1c(SCC(=O)Nc2ccc(C)c(C)c2)nnc1-c1nonc1NC(C)=O	none (no result: DRD3 antagonist)
Cc1cccc(C(=O)Nc2ccc(C(=O)OCc3cc(=O)n4c(C)csc4n3)cc2)c1	none (no result: DRD3 antagonist)
OC(CNCCc1ccc(C(F)(F)F)cc1)COc1cccc2ccccc12 (stereo not given)	D1 ag 42
Cc1cc(C)nc(/N=C(\N)N(Cc2ccccc2)Cc2ccccc2)n1	none
COc1ccc(-c2cc3ccc(OC(C)C(=O)O)cc3oc2=O)cc1 (stereo not given)	D1 antag -30
O=C1N/C(=N\N=C\c2cccs2)SC1Cc1ccc(Cl)c(Cl)c1 (stereo not given)	D1 antag -43
Cc1cccc2[nH]c3c(N4CCC5(CC4)OCCO5)ncnc3c12	none
CCOC(=O)C1=C(C)N=c2s/c(=C\c3ccc(OC(C)=O)c(OCC)c3)c(=O)n2C1/C=C/c1ccccc1 (stereo not given)	DRD3 antagonist -56
O=C(c1ccccc1Cl)N1N=C(c2cccs2)CC1c1cccc(O)c1 (stereo not given)	none
COCCCN(C(=O)c1ccco1)c1nc(-c2cc(OC)ccc2OC)cs1	D1 antag -41
COc1ccc(C(=O)Oc2ccc(C3NC(=O)c4c(sc5c4CCN(C)C5)N3)cc2OC)cc1 (stereo not given)	none (no result: DRD3 antagonist)
CCOC(=O)c1c(NC(C)=O)c2c3c(sc2n1Cc1nc(-c2ccc(Cl)cc2)oc1C)CCCC3	none (no result: DRD3 antagonist)
CC(Oc1ccccc1Cl)C(=O)Nc1ccc(S(=O)(=O)N2CCOCC2)cc1 (stereo not given)	none (no result: D1 antag, D1 ag, D1 potentiator)
c1ccc(C2CNCCc3ccccc32)cc1 (stereo not given)	D1 antag -42
Cc1cc(C)n2nc(NCc3cccc(Br)c3)nc2n1	DRD3 antagonist inconclusive
COC(=O)C1C(O)CCC2CN3CCc4c([nH]c5ccccc45)C3CC21 (stereo not given)	DRD3 antagonist inconclusive
CSc1ccc(NC(=O)NCCCN2CCC(Cc3ccccc3)CC2)cc1	DRD3 antagonist inconclusive, D1 ag 195.9
CNc1cncc(-c2cccc(O)c2)n1	none (no result: D1 antag, D1 ag, D1 potentiator)
Cc1cccc2c1-c1sc(C(=O)Nc3ccccc3C(N)=O)cc1CO2	none (no result: DRD3 antagonist)
CC(=O)c1cccc(NS(C)(=O)=O)c1	none
O=C(CCCOc1ccccc1)Nc1nccs1	DRD3 antagonist -57.3
COc1cccc2cc(C(=O)OC(C)C(=O)c3ccc(C)cc3)c(=O)oc12 (stereo not given)	none
CC(C)C[C@H](NC(=O)[C@H](Cc1ccccc1)n1c(=O)[nH]c2ccccc2c1=O)C(=O)N1CCC(C(=O)O)CC1	none
Brc1ccc(-c2csc(Nc3nc(-c4ccc(Br)cc4)cs3)n2)cc1	D1 antag -30
CCn1c(O)c(N=NC(=O)CNC(=O)c2ccco2)c2ccccc21	none
